Measured values from paper PMC4336329 (PLoS ONE, 2015).
Out of some 310,000 compounds screened, about 14,000 (4.5%) showed an effect of 50% or more. Effects have a minus sign here. The full list was thinned out, with strong results kept by preference.

target: human ether-à-go-go-related gene (hERG) potassium channel (human, UniProt Q12809); assay: primary screen, population patch clamp on CHO cells stably expressing hERG; higher = less effect of the substance
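Note: peak tail current of the secondary pulse compared with the same well before compound.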

human ether-à-go-go-related gene (hERG) potassium channel, sequence (Q12809 whole entry, looked up): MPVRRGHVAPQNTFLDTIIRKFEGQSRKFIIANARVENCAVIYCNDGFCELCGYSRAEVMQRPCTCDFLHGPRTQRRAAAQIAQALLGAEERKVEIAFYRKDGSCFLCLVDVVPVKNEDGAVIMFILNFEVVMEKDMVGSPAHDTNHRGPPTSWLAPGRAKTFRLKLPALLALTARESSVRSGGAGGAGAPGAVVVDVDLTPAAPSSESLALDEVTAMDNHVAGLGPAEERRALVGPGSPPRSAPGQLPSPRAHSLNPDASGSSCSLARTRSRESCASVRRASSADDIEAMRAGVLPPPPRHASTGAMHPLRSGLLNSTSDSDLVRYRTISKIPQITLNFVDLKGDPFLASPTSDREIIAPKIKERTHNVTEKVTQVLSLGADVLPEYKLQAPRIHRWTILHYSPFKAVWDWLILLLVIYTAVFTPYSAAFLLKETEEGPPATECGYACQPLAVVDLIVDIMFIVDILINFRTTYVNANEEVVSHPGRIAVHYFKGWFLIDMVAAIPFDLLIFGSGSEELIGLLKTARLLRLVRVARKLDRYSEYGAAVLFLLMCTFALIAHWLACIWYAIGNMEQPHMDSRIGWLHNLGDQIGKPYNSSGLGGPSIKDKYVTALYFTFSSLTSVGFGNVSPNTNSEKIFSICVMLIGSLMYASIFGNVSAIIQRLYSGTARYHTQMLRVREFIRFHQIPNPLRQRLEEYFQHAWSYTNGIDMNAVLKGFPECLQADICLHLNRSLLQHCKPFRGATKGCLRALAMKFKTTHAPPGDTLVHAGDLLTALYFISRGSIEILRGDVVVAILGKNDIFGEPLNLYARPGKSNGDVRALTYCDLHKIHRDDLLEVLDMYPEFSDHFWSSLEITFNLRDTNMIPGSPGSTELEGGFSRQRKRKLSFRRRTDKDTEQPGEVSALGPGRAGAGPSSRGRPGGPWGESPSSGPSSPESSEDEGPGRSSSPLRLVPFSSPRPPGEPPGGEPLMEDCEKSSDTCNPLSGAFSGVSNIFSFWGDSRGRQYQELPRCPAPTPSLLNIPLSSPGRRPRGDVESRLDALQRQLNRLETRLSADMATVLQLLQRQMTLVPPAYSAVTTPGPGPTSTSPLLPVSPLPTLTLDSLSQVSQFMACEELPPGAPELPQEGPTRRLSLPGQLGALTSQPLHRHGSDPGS

In order of falling “hERG current change (%, negative = inhibition) at 10uM” value:
1. CCC1=NN(C(=O)c2ccccc2Br)C(O)(c2ccc(Br)cc2)C1 (stereo not drawn)  25.2%
2. O=C(N/N=C/c1ccc2c(c1)OCO2)c1ccc(Cl)cc1Cl  20.3%
3. O=C1NC(=O)/C(=C\c2ccc(OCc3cccc(C(=O)O)c3)c(Cl)c2)N1  20.1%
4. O=C(NC(=S)NNS(=O)(=O)c1ccc(Cl)cc1)c1cccnc1  18.6%
5. CC(=O)Nc1ccc(N2C(=O)c3cccc4c(O)ccc(c34)C2=O)cc1  13.4%
6. COC(=O)C(C)N=Cc1ccccc1 (stereo not drawn)  12.9%
7. COc1cc(OC)cc(C(=O)Nc2ccc(S(=O)(=O)Nc3ncccn3)cc2)c1  12.8%
8. Cc1cc(-c2nn3c(C)nnc3s2)ccc1NC(=O)C(C)(C)C  10.7%
9. COc1ccc(-n2c(/C=C/c3ccc(O)c(O)c3)nc3ccccc3c2=O)cc1  10.6%
10. Cc1nc2ccccc2c(=O)n1/N=C/c1ccc(O)cc1O  10.4%
11. O=C(Nc1ccc(S(=O)(=O)NCc2cccnc2)cc1)c1ccco1  10.2%
12. CC(C)=C(NC(=O)c1ccccc1)C(=O)NCCc1nc2ccccc2[nH]1  9.91%
13. CCCCn1c(N)c(N(CC(C)C)C(=O)c2ccc(S(=O)(=O)N3CCCCCC3)cc2)c(=O)[nH]c1=O  9.58%
14. Cc1ccc(NC(C)C(=O)N/N=C/c2ccc([N+](=O)[O-])s2)cc1 (stereo not drawn)  8.3%
15. COc1ccc(OC)c(S(=O)(=O)N2CCC(C(=O)N3CCCC3)CC2)c1  7.71%
16. N#CCC(=O)Nc1ccc(C(=O)NCC2(N3CCOCC3)CCCCC2)cc1  7.48%
17. CC(C)c1ccc(/C=C2\SC(=O)N(CC(=O)NC3C=CS(=O)(=O)C3)C2=O)cc1 (stereo not drawn)  5.89%
18. COc1ccc(OC)c(S(=O)(=O)N2CCC(C(=O)N3CCCCCC3)CC2)c1  5.45%
19. O=C(Cc1ccc(Cl)cc1Cl)NCC1(N2CCOCC2)CCCCC1  5.44%
20. CN1CCN(C(=O)C2CCN(S(=O)(=O)c3ccc(F)cc3)CC2)CC1  5.18%
21. O=C(O)c1ccc2c(=O)n3c(nc2c1)/C(=C/c1ccccc1Br)CC3  4.66%
22. O=C(NC(=S)Nc1ccc2oc(=O)ccc2c1)c1cccc(Cl)c1  4.11%
23. O=C(CNC(=S)N(Cc1ccccc1)Cc1ccccc1F)NCCc1ccccc1  3.73%
24. O=C(Nc1cccc(C(=O)O)c1)/C(=C\c1ccc2c(c1)OCO2)NC(=O)c1ccccc1Cl  3.5%
25. CCC(=O)N1CCc2cc(S(=O)(=O)CCC(=O)N3CCN(c4ccccc4)CC3)ccc21  3.15%
26. CC(C)c1ccc(S(=O)(=O)N2CCN(C(=O)C3CCCC3)CC2)cc1  2.78%
27. O=C1CS/C(=N/N=C/c2ccccc2)N1Cc1ccco1  1.4%
28. O=C(NC1CCS(=O)(=O)C1)/C(=C\c1ccco1)NC(=O)c1ccccc1 (stereo not drawn)  1.36%
29. C/C(=N\NC(=O)CCCNc1cccc(C)c1)c1ccncc1  0.987%
30. O=C(COc1ncnc2sccc12)N1CCc2ccccc2C1  0.518%
31. NS(=O)(=O)c1cc(C(=O)O)cc(N2CCCC2)c1Oc1ccccc1  0.0774%
32. O=C(Nc1ccc(Cl)cn1)c1ccccc1F  -1.25%
33. CC(=O)N1CCC(C(=O)N2CCN(S(=O)(=O)c3ccc(F)cc3)CC2)CC1  -1.33%
34. COc1ccc(-c2[nH]ncc2CN(C)Cc2cccnc2)c(F)c1  -1.66%
35. CCOc1ccc(CN2CCNC(=O)C2CC(=O)NCc2cc(C)n(C)n2)cc1 (stereo not drawn)  -1.95%
36. CCc1ccccc1OCC(=O)OCC(=O)Nc1cc(C)on1  -2.74%
37. CC(NCC1(N2CCOCC2)CCCCC1)C(=O)N1CCc2ccccc21.O=C(O)C(=O)O (stereo not drawn)  -5.73%
38. O=C(NCCCCCc1nc2ccccc2[nH]1)c1ccccc1Cl  -6.43%
39. Cc1ccc(S(=O)(=O)N2CCN(C(=O)c3ccco3)CC2)c(C)c1  -7.22%
40. O=c1c2ccccc2nc(/C=C/c2ccc3c(c2)OCO3)n1-c1cccc(O)c1  -7.38%
41. O=C(COc1ccc(Cl)cc1)N1CCCC1  -7.47%
42. CS/C(=N\NC(N)=O)c1ccccc1  -8.24%
43. COc1c(C)cc(C(=O)C2CCCN(Cc3cnc(N4CCOCC4)s3)C2)cc1C (stereo not drawn)  -8.64%
44. O=C(NCc1ccco1)c1ccc(Cl)c(S(=O)(=O)N2CCCC2)c1  -9.61%
45. Cc1ccc(S(=O)(=O)N2CCN(C(=O)COC(=O)c3ccc(Br)o3)CC2)c(C)c1  -10.3%
46. Cc1ccc2c(c1)C(c1ccccc1)=NCC(=O)N2  -12.8%
47. CCc1ccccc1NC(=O)CSc1nc2ccccc2nc1N1CCOCC1  -15.1%
48. O=C(Cn1cnc2c(nnn2Cc2ccc(F)cc2)c1=O)NCc1ccco1  -18.2%
49. O=C(CN1CCN(S(=O)(=O)c2ccc(F)cc2)CC1)NCC1(N2CCOCC2)CCCCC1  -18.6%
50. CC(=O)N1CCc2cc(S(=O)(=O)NC(CC(C)C)C(=O)N3CCCC3)ccc21 (stereo not drawn)  -20.2%
51. COc1ccc(-n2c(/C=C/c3ccc(O)cc3)nc3ccccc3c2=O)cc1  -21.6%
52. CCOC(=O)C1CCCN(C(=O)CCC(=O)Nc2ccc3nc(N4CCOCC4)cc(C)c3c2)C1 (stereo not drawn)  -23.7%
53. COc1cc(NC(=O)CN(C)S(=O)(=O)c2ccc3c(c2)CCC(=O)N3)cc(OC)c1  -23.9%
54. O=c1c2ccccc2nc(/C=C/c2ccc3c(c2)OCO3)n1-c1ccccc1  -26%
55. CC(=O)N1CCc2cc(S(=O)(=O)NC(CC(C)C)C(=O)N3CCc4ccccc4C3)ccc21 (stereo not drawn)  -26.8%
56. O=C(CN1CCN(CC(=O)Nc2cccc(F)c2)CC1)NCC1(N2CCOCC2)CCCCC1  -27%
57. Cc1ccc(C)c(S(=O)(=O)N2CCN(C(=O)C3CCN(C(=O)c4ccc(F)cc4)CC3)CC2)c1  -30.6%
58. O=C(c1ccc(F)cc1)N1CCC(C(=O)N2CCN(S(=O)(=O)c3ccccc3Br)CC2)CC1  -32.6%
59. Cl.O=C(COc1ccc(Cl)cc1)NC1CN2CCC1CC2 (stereo not drawn)  -35.1%
60. O=C(CCc1nc2ccccc2[nH]1)NCc1ccc2c(c1)OCO2  -38.1%
61. O=C(CN1CCN(S(=O)(=O)c2ccc(Cl)cc2)CC1)NCC1(N2CCOCC2)CCCCC1  -39.3%
62. COc1ccc(C(=O)N/C(=C\c2ccc3c(c2)OCO3)C(=O)NCCc2nc3ccccc3[nH]2)cc1  -39.4%
63. O=C(Nc1ccc(Cl)cc1)OC1CN2CCC1CC2 (stereo not drawn)  -40.6%
64. O=C(COc1ccc(Cl)cc1)N(Cc1cccs1)C1CCS(=O)(=O)C1 (stereo not drawn)  -48.1%
65. COc1ccc(N2CCN(C(=O)C3CCN(S(=O)(=O)c4ccc(F)cc4)CC3)CC2)cc1  -48.3%
66. Cc1ccc(-n2c(/C=C/c3ccc4c(c3)OCO4)nc3ccccc3c2=O)cc1  -50.4%
67. Cl.O=C(COc1ccc(Cl)cc1)N(c1ccccc1Cl)C1CN2CCC1CC2 (stereo not drawn)  -50.5%
68. CC(=O)c1ccc(N2CCN(C(=O)C3CCN(S(=O)(=O)c4ccc(F)cc4)CC3)CC2)cc1  -52.6%
69. CC(C)c1ccc(S(=O)(=O)N2CCN(C(=O)C3CCN(C(=O)c4ccc(F)cc4)CC3)CC2)cc1  -53.7%
70. Cc1ccc(S(=O)(=O)N2CCN(C(=O)c3ccc(Br)o3)CC2)c(C)c1  -55%
71. COc1ccc(-n2c(/C=C/c3ccc4c(c3)OCO4)nc3ccccc3c2=O)cc1  -55.3%
72. Cc1ccc(S(=O)(=O)N2CCN(C(=O)C3CCN(C(=O)c4ccc(F)cc4)CC3)CC2)c(C)c1  -55.7%
73. CC(=O)N1CCc2cc(S(=O)(=O)NC(CC(C)C)C(=O)N3CCn4c3nc3ccccc34)ccc21 (stereo not drawn)  -60%
74. Cl.O=C(COc1ccc(Cl)cc1)N(c1ccc(Cl)cc1)C1CN2CCC1CC2 (stereo not drawn)  -65.1%
75. O=C(NCCc1nc2ccccc2[nH]1)/C(=C/c1ccc2c(c1)OCO2)NC(=O)c1ccccc1  -71.1%
76. O=C(CN1CCN(CC(=O)Nc2ccc(F)cc2)CC1)NCC1(N2CCOCC2)CCCCC1  -73.4%
77. CC(NCC1(N2CCOCC2)CCCCC1)C(=O)Nc1ccc(Cl)cc1Cl.O=C(O)C(=O)O (stereo not drawn)  -74.6%
78. O=C(NCCc1nc2ccccc2[nH]1)/C(=C/c1ccc2c(c1)OCO2)NC(=O)c1ccc(Cl)cc1Cl  -76.3%
79. COc1ccc(OC)c(S(=O)(=O)N2CCC(C(=O)N3CCN(c4ccc(F)cc4)CC3)CC2)c1  -78%
80. O=C(CNCC1(N2CCOCC2)CCCCC1)Nc1ccc(Cl)cc1  -78.8%
81. O=C(NCCc1nc2ccccc2[nH]1)/C(=C/c1ccc2c(c1)OCO2)NC(=O)c1ccccc1Cl  -80.6%
